Measurements: PubChem BioAssay AID1159580 (chemical genetic matrix, 2015)
Where “and” joins values, the source holds several entries; their conditions need not be identical. Identical values can stand only once. Among all 5,500 compounds or so, about 2,000 (36%) were called active. Not shown: some 18% with an inconclusive outcome. No stated cut-off is given here; in the data, active means normalized growth mostly below about 0.91 (no sharp cut-off); inconclusive means no clear call, values can overlap the other calls; inactive means mostly above about 0.92. This is one part of the list.

Test: chemical genetic growth profiling, strain panel (AID 1159580);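 further: tested at 20 µM; growth read once vehicle control cultures reached saturation at 30 °C; 1 = growth at the plate median or of vehicle wells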
Details: S. cerevisiae deletion strains, growth OD

Measured: normalized growth

O=C(O)c1cc2ccccc2[nH]1
inactive: locus YAL013W, strain DEP1, stronger effect = lower value 1.01 | locus YAL021C, strain ccr4, stronger effect = lower value 0.969 | locus YAL026C, strain drs2, stronger effect = lower value 0.99 | locus YAL030W, strain snc1, stronger effect = lower value 1 | locus YBL061C, strain skt5, stronger effect = lower value 0.996 | locus YBR009C, strain hhf1, stronger effect = lower value 0.996 | locus YBR021W, strain FUR4, stronger effect = lower value 0.98 | locus YBR023C, strain chs3, stronger effect = lower value 0.994 | locus YBR171W, strain sec66, stronger effect = lower value 0.982 | locus YBR229C, strain ROT2, stronger effect = lower value 1 | locus YBR231C, strain swc5, stronger effect = lower value 0.994 | locus YBR279W, strain paf1, stronger effect = lower value 0.991 | locus YCL011C, strain gbp2, stronger effect = lower value 0.98 | locus YCL016C, strain dcc1, stronger effect = lower value 0.998 | locus YCL029C, strain bik1, stronger effect = lower value 1.01 | locus YCL061C, strain MRC1, stronger effect = lower value 0.973 | locus YCL069W, strain vba3, stronger effect = lower value 0.984 | locus YCR088W, strain abp1, stronger effect = lower value 0.98 | locus YDL005C, strain med2, stronger effect = lower value 0.982 | locus YDL035C, strain GPR1, stronger effect = lower value 1.01 | locus YDL040C, strain nat1, stronger effect = lower value 0.995 | locus YDL074C, strain BRE1, stronger effect = lower value 1.01 | locus YDL101C, strain DUN1, stronger effect = lower value 1.02 | locus YDL134C, strain PPH21, stronger effect = lower value 1.01 | locus YDL185W, strain tfp1, stronger effect = lower value 1.01 | locus YDL192W, strain arf1, stronger effect = lower value 1.02 | locus YDR001C, strain nth1, stronger effect = lower value 0.977 | locus YDR069C, strain doa4, stronger effect = lower value 1 | locus YDR101C, strain arx1, stronger effect = lower value 1.02 | locus YDR137W, strain rgp1, stronger effect = lower value 0.938 | locus YDR150W, strain NUM1, stronger effect = lower value 1.01 | locus YDR159W, strain sac3, stronger effect = lower value 0.982 | locus YDR162C, strain NBP2, stronger effect = lower value 1.04 | locus YDR195W, strain ref2 0.978 | locus YDR297W, strain sur2, stronger effect = lower value 0.981 | locus YDR318W, strain mcm21, stronger effect = lower value 1.01 | locus YDR334W, strain swr1, stronger effect = lower value 0.958 | locus YDR335W, strain msn5, stronger effect = lower value 0.987 | locus YDR388W, stronger effect = lower value 1.01 | locus YDR392W, strain spt3, stronger effect = lower value 0.947 | locus YDR502C, strain sam2, stronger effect = lower value 1.01 | locus YEL003W, strain gim4, stronger effect = lower value 0.978 | locus YEL037C, strain rad23, stronger effect = lower value 0.982 | locus YEL061C, strain CIN8 (second series), stronger effect = lower value 0.981 | locus YEL061C, strain CIN8, stronger effect = lower value 1 | locus YER015W, strain faa2, stronger effect = lower value 0.989 | locus YER016W, strain bim1, stronger effect = lower value 1 | locus YER110C, stronger effect = lower value 1.02 | locus YER111C, strain swi4, stronger effect = lower value 0.997 | locus YER155C, strain BEM2 (second series), stronger effect = lower value 1.01 | locus YER155C, strain BEM2, stronger effect = lower value 0.992 | locus YER167W, strain BCK2, stronger effect = lower value 1.01 | locus YFR010W, strain ubp6, stronger effect = lower value 0.968 | locus YGL078C, strain dbp3, stronger effect = lower value 0.995 | locus YGL086W, strain mad1, stronger effect = lower value 1.02 | locus YGL167C, strain pmr1, stronger effect = lower value 0.993 | locus YGL173C, strain kem1, stronger effect = lower value 0.975 | locus YGL227W, strain vid30, stronger effect = lower value 0.982 | locus YGL240W, strain doc1, stronger effect = lower value 1 | locus YGL248W, strain PDE1, stronger effect = lower value 1 | locus YGL253W, strain hxk2, stronger effect = lower value 0.987 | locus YGR078C, strain PAC10, stronger effect = lower value 0.99 | locus YGR135W, strain pre9, stronger effect = lower value 1.01 | locus YGR229C, strain SMI1, stronger effect = lower value 0.999 | locus YGR252W, strain gcn5, stronger effect = lower value 0.984 | locus YHR013C, strain ard1, stronger effect = lower value 1 | locus YHR027C, strain rpn1, stronger effect = lower value 1.02 | locus YHR030C, strain SLT2, stronger effect = lower value 1.01 and 1.03 | locus YHR079C, strain IRE1 (second series), stronger effect = lower value 1.01 | locus YHR079C, strain IRE1, stronger effect = lower value 1 | locus YHR094C, strain hxt1, stronger effect = lower value 1.02 | locus YHR129C, strain ARP1, stronger effect = lower value 1.01 | locus YHR142W, strain chs7, stronger effect = lower value 0.928 | locus YHR200W, strain rpn10, stronger effect = lower value 1.02 | locus YIL066C, strain RNR3, stronger effect = lower value 1.02 | locus YIL073C, strain SPO22, stronger effect = lower value 1.07 | locus YIL125W, strain kgd1, stronger effect = lower value 0.995 | locus YIR030C, strain dcg1, stronger effect = lower value 1.01 | locus YJL092W, strain hpr5, stronger effect = lower value 0.97 | locus YJL095W, strain BCK1 (second series), stronger effect = lower value 1 | locus YJL095W, strain BCK1, stronger effect = lower value 1.01 | locus YJL115W, strain asf1, stronger effect = lower value 0.975 | locus YJL129C, strain trk1, stronger effect = lower value 0.971 | locus YJL134W, strain LCB3, stronger effect = lower value 1.01 | locus YJL154C, strain vps35, stronger effect = lower value 0.966 | locus YJL164C, strain tpk1, stronger effect = lower value 1 | locus YJL166W, strain qcr8, stronger effect = lower value 1 | locus YJL168C, strain set2, stronger effect = lower value 1.02 | locus YJL187C, strain SWE1 (second series), stronger effect = lower value 1.01 | locus YJL187C, strain SWE1, stronger effect = lower value 0.988 | locus YJR043C, strain POL32, stronger effect = lower value 0.99 | locus YJR066W, strain TOR1, stronger effect = lower value 0.935
